Compound activity deposited in PubChem by Broad Institute.
This excerpt belongs to a sample that is enriched for hits.
IDE exosite FP = exo-site inhibitors of human insulin-degrading enzyme | purified IDE, FL-6b probe fluorescence polarization; stronger effect = lower value | z-score at 20 µM | 6.3% of 17,000 active;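 active = z-score of -3 or lower, meaning strong loss of probe binding signal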;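 note: His-tagged human IDE residues 42-1019 made in E. coli with 30 nM FL-6b probe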
* marks the source's active call; other numbers are inactive results.

SMILES | IDE exosite FP
COCC(=O)N(C[C@H]1N[C@H](CO)[C@@H]1c1ccc(-c2cccnc2)cc1)C(C)C | 0.053
O=C(C[C@@H]1C[C@@H]2c3cc(NS(=O)(=O)c4ccccc4)ccc3O[C@@H]2[C@H](CO)O1)NCC(F)(F)F | 0.54
OC[C@H]1[C@@H](c2ccc(C#CC3(O)CCCC3)cc2)[C@@H]2CN(Cc3ccccc3F)CCCCN12 | 3.6
C/C=C/c1ccc([C@@H]2[C@@H](CO)N3CCCCN(S(=O)(=O)c4cccs4)C[C@@H]23)cc1 | 2.6
O=C(C[C@H]1CC[C@H]2[C@@H](COC[C@@H](O)CN2Cc2cc(F)ccc2F)O1)NCc1ccc(Oc2ccccc2)cc1 | -1.5
O=C(c1cccc(F)c1)N1CCCCN2[C@@H](CO)[C@H](c3ccc(-c4ccncc4)cc3)[C@@H]2C1 | 1.1
Cc1ccccc1-c1ccc(C2[C@H]3CNC[C@@H]2N3C(=O)Nc2ccc(C(F)(F)F)cc2)cc1 (some centres undefined) | -1.8
Cc1ccc(-c2ccc([C@H]3[C@@H](CO)N4C(=O)CN(C(=O)c5ccncc5)C[C@H]34)cc2)cc1 | -0.89
COc1ccccc1-c1ccc([C@H]2[C@H](CO)N3CCCCN(Cc4ccncc4)C[C@@H]23)cc1 | -8*
N#C[C@H]1[C@H](c2ccc(C#Cc3ccccc3F)cc2)[C@H](CO)N1C(=O)C1CC1 | -1.2
CN(C)CC#Cc1ccc([C@@H]2[C@H]3CN(C(=O)c4ccc5c(c4)OCO5)CCCCN3[C@H]2CO)cc1 | 1.2
COc1ccccc1C#Cc1ccc([C@H]2[C@H](C#N)N(C(=O)C3CCCCC3)[C@H]2CO)cc1 | -6.3*
COCC#Cc1ccc([C@@H]2[C@H](CO)N3CCCCN(S(=O)(=O)c4ccccc4F)C[C@@H]23)cc1 | -4.5*
Cc1noc(C)c1NC(=O)Nc1ccc2c(c1)C(=O)N([C@H](C)CO)C[C@@H](C)[C@H](CN(C)Cc1ccc3c(c1)OCO3)OCCCC[C@H](C)O2 | 0.58
O=C(c1ccccn1)N1CC(=O)N2[C@@H](CO)[C@H](c3ccc(C#CCc4ccccc4)cc3)[C@@H]2C1 | -1.1
O=C(Cc1ccncc1)N1CC(=O)N2[C@H](CO)[C@H](c3ccc(-c4cccc(F)c4)cc3)[C@@H]2C1 | -1.5
C[C@H]1CN([C@@H](C)CO)S(=O)(=O)c2ccc(-c3ccncc3)cc2O[C@@H]1CN(C)S(C)(=O)=O | 1.2
CN(C)CC#Cc1ccc([C@@H]2[C@@H](CO)N3C(=O)CN(C(=O)c4cccnc4)C[C@@H]23)cc1 | 3.6
COc1cccc(C#Cc2ccc([C@H]3[C@@H](CO)N4C(=O)CN(S(=O)(=O)c5ccccc5C)C[C@H]34)cc2)c1 | -0.39
COc1ccc(-c2ccc([C@H]3[C@@H](CO)N4CCCCN(CC5CCOCC5)C[C@@H]34)cc2)cc1 | 0.85
O=C1CN(S(=O)(=O)Cc2ccccc2)C[C@H]2[C@H](c3ccc(C#Cc4ccccc4)cc3)[C@H](CO)N12 | -1.5
CC(=O)N1[C@H](CO)[C@H](c2ccc(-c3ccccc3)cc2)[C@@H]1CNC(=O)NC(C)C | 0.92
Cc1ccc(-c2ccc([C@H]3[C@@H](CO)N4C(=O)CN(C(=O)Cc5ccccn5)C[C@@H]34)cc2)cc1 | -1.3
O=C(NC1CCCC1)N1CCCCN2[C@H](CO)[C@H](c3ccc(-c4ccncc4)cc3)[C@@H]2C1 | 4.7
CN(C)C(=O)c1ccc(-c2ccc(C3[C@@H]4CN(C(=O)C5CC5)C[C@H]3N4)cc2)cc1 (some centres undefined) | 1.4
SMILES | IDE exosite FP
CC(=O)N1CCCCN2[C@H](CO)[C@@H](c3ccc(-c4ccc(C)cc4)cc3)[C@@H]2C1 | 1.5
CCS(=O)(=O)Nc1ccc2c(c1)C(=O)N(C)[C@@H]1CC[C@H](CC(=O)N[C@@H]3CCN(Cc4ccccc4)C3)O[C@@H]1CO2 | -0.41
COc1ccccc1-c1ccc([C@H]2[C@@H](CO)N(C(=O)NC3CCCCC3)[C@H]2C#N)cc1 | -6.9*
C/C=C/c1ccc([C@H]2[C@@H](C#N)N(c3nc(CC)cs3)[C@@H]2CO)cc1 | 1.4
CN1C(=O)c2cc(NC(=O)Nc3ccc(Cl)cc3)ccc2OC[C@H]2O[C@@H](CC(=O)NCCN3CCCCC3)CC[C@@H]21 | -4.7*
CO[C@@H]1CC[C@@H]2CCOc3ccc(C#N)cc3C(=O)N(C)C[C@@H](c3ccccc3)CC(=O)N(C)C[C@@H]1O2 | 0.78
COCC(=O)N1[C@H](C#N)[C@@H](c2ccc(C#Cc3ccccc3F)cc2)[C@H]1CO | -3.9*
CCCNC(=O)N1CC(=O)N2[C@H](C1)[C@H](c1ccc(-c3ccc(F)cc3)cc1)[C@@H]2CO | -0.28
O=C(C[C@H]1C[C@H]2c3cc(NC(=O)CC4CC4)ccc3O[C@H]2[C@H](CO)O1)NCC1CC1 | 1.4
COc1cccc(C(=O)Nc2ccc3c(c2)C(=O)N(C)[C@@H]2CC[C@@H](CC(=O)N[C@@H](C)c4ccccc4)O[C@@H]2CO3)c1 | 0.59
O=C(c1cccnc1)N1CCCCN2[C@H](CO)[C@H](c3ccc(C#Cc4cccnc4)cc3)[C@H]2C1 | 4.7
C/C=C/c1ccc([C@@H]2[C@@H](CO)N3C(=O)CN(C(=O)Nc4ccccc4F)C[C@@H]23)cc1 | 2.1
O=C(NC1CCCC1)N1CCCCN2[C@@H](CO)[C@H](c3ccc(-c4cncnc4)cc3)[C@@H]2C1 | 1.9
C/C=C/c1ccc([C@@H]2[C@H]3CN(C(=O)Nc4cccc(OC)c4)CC(=O)N3[C@H]2CO)cc1 | -1.5
OC[C@H]1[C@H](c2ccc(C#Cc3ccccc3)cc2)[C@@H]2CN(Cc3cncnc3)CCCCN12 | -4.5*
C[C@H]1COCc2cnnn2CC[C@@H](Cc2ccccc2)C(=O)N1 | -0.73
COc1ccc(-c2ccc([C@@H]3[C@@H](CO)N4C(=O)CN(C(=O)C5CCC5)C[C@@H]34)cc2)cc1 | 2.3
COc1ccccc1-c1ccc([C@@H]2[C@@H](CO)N3CCCCN(C(=O)c4cccnc4)C[C@@H]23)cc1 | -1.8
CC(=O)N(C)C[C@H]1[C@@H](c2ccc(-c3cccc(C#N)c3)cc2)[C@@H](CO)N1C(C)=O | 0.89
N#C[C@@H]1[C@@H](c2ccccc2C2=CCCC2)[C@@H](CO)N1C(=O)NC1CCCCC1 | -0.05
COc1ccc(NC(=O)N2CCCCN3[C@H](CO)[C@H](c4ccc(C#Cc5ccccn5)cc4)[C@H]3C2)cc1 | 0.1
COc1ccccc1C#Cc1ccc([C@H]2[C@H](CO)N3CCCCN(S(C)(=O)=O)C[C@@H]23)cc1 | -8.1*
O=C(c1ccc(F)cc1)N1CC(=O)N2[C@H](CO)[C@H](c3ccc(C#CCC4CCCC4)cc3)[C@H]2C1 | -0.68
COc1cccc(-c2ccc([C@@H]3[C@H]4CN(C(=O)CN5CCOCC5)CC(=O)N4[C@H]3CO)cc2)c1 | -5.5*
COc1ccc(C#Cc2ccc([C@@H]3[C@@H](CO)N4CCCCN(S(=O)(=O)c5ccccc5)C[C@H]34)cc2)cc1 | 5.6
SMILES | IDE exosite FP
O=C(NC1CCC1)[C@H]1[C@H](CO)[C@H]2Cn3c(ccc(-c4ccncc4)c3=O)[C@@H]1N2Cc1cocn1 | 2.2
COc1cccc(-c2ccc([C@@H]3[C@@H](CO)N4C(=O)CN(C(=O)C5CC5)C[C@H]34)cc2)c1 | -5.2*
CN(C)CC(=O)N1[C@H](C#N)[C@H](c2ccccc2-c2cccc(C(=O)N(C)C)c2)[C@H]1CO | 2.1
C[C@@H]1COCn2nncc2CC[C@H](Cc2ccc(-c3ccccc3)cc2)C(=O)N1 | -0.41
COCC(=O)N1CCCCN2[C@H](CO)[C@H](c3ccc(C#Cc4cccnc4)cc3)[C@H]2C1 | 2.6
O=C(Nc1ccccc1F)N1CC(=O)N2[C@H](CO)[C@@H](c3ccc(C#CC4CC4)cc3)[C@@H]2C1 | -0.9
Cc1ccc(OC(=O)N(C)C[C@@H]2OCc3ccccc3-c3ccccc3C(=O)N([C@H](C)CO)C[C@H]2C)cc1 | 0.9
O=C(c1cccnc1)N1CCCCN2[C@@H](CO)[C@@H](c3ccc(C#Cc4cccnc4)cc3)[C@@H]2C1 | 0.38
